Measurements as given in the supplement of paper PMC7156485.
± gives the standard deviation of the averaged measurements.

Columns and labels:
Conditions in all cases: concentration: 10 µM; 24 h
HCC1569 [1] = assay: cell number relative to DMSO (% of DMSO); higher = more cells (less growth inhibition / toxicity)
In short: (§1)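 HCC1569 and TDF cells were seeded at 800 per well in 384-well plates in RPMI with 10% FBS and treated with compounds at 10 µM for 24 h at 37 °C, in triplicate. After fixation in 3.7% formaldehyde, cells were stained with a rabbit anti-H1.0 antibody, an AlexaFluor 647 secondary and DAPI, and six fields per well were imaged at ×10. H1.0 nuclear intensity or cell number is given as percent of the plate control, using the median of replicates, with HCC1569 values smoothed for positional effects.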

TDF [2] = assay: as above
In short: as §1

TDF [3] = assay: H1.0 immunofluorescence intensity relative to DMSO (% of DMSO); higher = stronger H1.0 induction, active = 120 or more
In short: as §1

HCC1569 [4] = assay: H1.0 immunofluorescence intensity relative to DMSO (% of DMSO); higher = stronger H1.0 induction, active = 140 or more
In short: as §1
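Throughout, for H1.0 immunofluorescence intensity relative to DMSO: TDF is a line of transformed human dermal fibroblasts of mesenchymal origin.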
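Throughout, for cell number relative to DMSO: TDF denotes transformed human dermal fibroblasts of mesenchymal origin.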

Row | SMILES | cell number (HCC1569 [1]) | cell number (TDF [2]) | H1.0 immunofluorescence intensity (TDF [3]) | H1.0 immunofluorescence intensity (HCC1569 [4])
1 | O=C1C=CC(=O)C=C1 [p-Benzoquinone] | 100 | 99.8 | 93.1 (inactive) | 93.3 (inactive)
2 | CC1CCC2(NC1)OC1CC3C4CC=C5CC(O)CCC5(C)C4CCC3(C)C1C2C (configuration not stated) [Solasodine] | 102 | 97.4 | 100 (inactive) | 89.2 (inactive)
3 | COc1cc(C2c3cc4c(cc3C(O)C3COC(=O)C23)OCO4)cc(OC)c1OC (configuration not stated) [Picropodophyllin] | 58.3 | 10.9 | 165 (active) | 128 (inactive)
4 | CC=C1CN2CCC34C(=C(CC=O)C1CC23)Nc1ccccc14 (configuration not stated) [Norfluorocurarine] | 100 | 104 | 97.8 (inactive) | 96.3 (inactive)
5 | O=C([O-])Cc1ccccc1.[Na+] [Sodium Phenylacetate] | 96.8 | 103 | 96.8 (inactive) | 100 (inactive)
6 | COc1ccc(CCN2CCC(Nc3nc4ccccc4n3Cc3ccc(F)cc3)CC2)cc1 [Astemizole] | 88.6 | 89 | 109 (inactive) | 143 (active)
7 | CCC(C(=O)O)C1OC(C(C)C(O)C(C)C(=O)C(CC)C2OC3(C=CC(O)C4(CCC(C)(C5CCC(O)(CC)C(C)O5)O4)O3)C(C)CC2C)C(C)CC1C (configuration not stated) [Narasin] | 67.3 | 84.4 | 112 (inactive) | 159 (active)
8 | CN1C2CCC1CC(OC(=O)C(CO)c1ccccc1)C2 (configuration not stated) [Hyoscyamine] | 102 | 98 | 97.8 (inactive) | 94.8 (inactive)
9 | Cl.O=C(OC1CCN(CCCl)CC1)C(c1ccccc1)c1ccccc1 [4-Diphenylacetoxy-N-(2-chloroethyl)piperidine hydrochloride] | 98.2 | 94.9 | 89.5 (inactive) | 87.6 (inactive)
10 | COc1cc2c(cc1O)CC1c3c(cc(O)c(OC)c3-2)CCN1C (configuration not stated) [Boldine] | 103 | 103 | 105 (inactive) | 99.9 (inactive)
11 | COc1ccc(Cc2nccc3cc(OC)c(OC)cc23)cc1OC.Cl [Papaverine hydrochloride] | 87.1 ± 1.7 | 77.7 ± 7.8 | 102 (inactive) | 126 (inactive)
12 | CCC1=CC2CN3CCc4c([nH]c5ccccc45)C(C(=O)OC)(C2)C13 (configuration not stated) [Catharanthine] | 104 | 94.7 | 102 (inactive) | 92.1 (inactive)
13 | C=CC1CN2CCC1CC2C(O)c1ccnc2ccccc12 (single isomer, unassigned; (-)) [(-)-Cinchonidine] | 100 | 99.7 | 101 (inactive) | 100 (inactive)
14 | CCN(CC)C(=O)NC1C=C2c3cccc4[nH]cc(c34)CC2N(C)C1.O=C(O)C=CC(=O)O (stereo not drawn) [R(+)-Lisuride hydrogen maleate] | 103 | 117 | 91.4 (inactive) | 92.7 (inactive)
15 | Cc1ccc(S(=O)(=O)NC(CCCCN)C(=O)CCl)cc1.Cl [Na-p-Tosyl-L-lysine chloromethyl ketone hydrochloride] | 98.8 | 104 | 95.7 (inactive) | 101 (inactive)
16 | C[N+]1([O-])C2CC(OC(=O)C(CO)c3ccccc3)CC1C1OC12 (single isomer, unassigned; (-)) [(-)-Scopolamine N-oxide] | 96.4 | 105 | 99.4 (inactive) | 102 (inactive)
17 | CC1(O)CC23CC(O)C4(O)C(CC(O)C4(C)C)C(C)(O)C2CCC1C3O (configuration not stated) [Grayanotoxin III] | 99.6 | 102 | 91.9 (inactive) | 88.2 (inactive)
18 | C=C(C)C1CNC(C(=O)O)C1CC(=O)O (configuration not stated) [Kainic acid] | 103 ± 3.2 | 108 ± 3 | 92.5 (inactive) | 88.9 (inactive)
19 | COC(C(=O)C(O)C(C)O)C1Cc2cc3cc(OC4CC(OC5CC(O)C(OC)C(C)O5)C(OC(C)=O)C(C)O4)c(C)c(O)c3c(O)c2C(=O)C1OC1CC(OC2CC(OC3CC(C)(O)C(OC(C)=O)C(C)O3)C(O)C(C)O2)C(O)C(C)O1 (configuration not stated) [Chromomycin A3] | 42.1 | 19.4 | 175 (active) | 196 (active)
20 | CCC1C=CC=CCC(C)C(O)C(C)(O)C(=O)C(C)C(O)C(C)C(=O)C(C)C(O)C(C)C=CC(=O)OC2C(C)C(CC1)OC1(CCC(C)C(CC(C)O)O1)C2C (configuration not stated) [Oligomycin A] | 79.8 ± 16 | 87 ± 27 | 93.9 (inactive) | 114 (inactive)
21 | Cl.NN=C(N)N [Aminoguanidine hydrochloride] | 105 | 109 | 93.8 (inactive) | 94.2 (inactive)
22 | CNC1CC(c2ccc(Cl)c(Cl)c2)c2ccccc21.Cl (configuration not stated) [Indatraline hydrochloride] | 84.1 | 85.9 | 110 (inactive) | 133 (inactive)
23 | O=C1C=C2C(=CCOC2O)O1 (configuration not stated) [Patulin] | 22.4 | 8.4 | 224 (active) | 132 (inactive)
